# Test results as given in PubChem BioAssay AID1347146 (National Center for Advancing Translational Sciences (NCATS), 2019).
# Several values for one entry are separate records, joined by “and”; a condition that tells them apart may be missing. Equal entries are not always repeated. Results filed as inconclusive are left out. Values without a mark were called inactive. Activity calls are given as the source filed them. The call rests on the fitted dose curve; in most records, active means well fitted inhibition curve with a large enough effect; inconclusive means small, poorly fitted or top-dose-only effect; inactive means no such curve, though single readings can be large or run the other way.
# Molecular target: Nicotinamide N-methyltransferase (Homo sapiens) (UniProt P40261)
# Assay: qHTS Assay for Inhibitors of N-terminal methyltransferase 1 (NTMT1): NNMT MTaseGlo counterscreen assay
# Conditions: NNMT enzyme, MTase-Glo luminescence counterscreen; series mostly up to 57.1 µM; activity change, negative = inhibition: at the top concentration
# Text: Assay Submitter (PI): Rong Huang Ph.D, Purdue University, West Lafayette, IN 47907
# The N-terminal methytransferase 1 is the first methyltransferase that methylates protein alpha-N-amines and plays an important role in regulating cell mitosis, chromatin interactions and DNA repair. It is observed to be over-expressed in various cancer patient tissues like malignant melanoma and colorectal cancer tissues. Knockdown of NTMT1 in cancer cells causes cell mitotic defects and enhances sensitivity to DNA damaging chemotherapeutics. […] These critical cellular processes in which NTMT1 is implicated, coupled with emerging links to cellular dysfunction, strengthen the inference that NTMT1 is a compelling novel anticancer target. Progress have been made in understanding the molecular properties of NTMT1 and the biological consequences of protein alpha-N-terminal methylation, but there are no specific small molecule probes available for NTMT1 to fully characterize its MTase activity. To address this unmet need, a panel of assay is created and established to enable quantitative high-throughput screening (qHTS) for novel, potent, and selective small molecule NTMT1 inhibitors. Two orthogonal qHTS that use different reagents (ThioGlo vs. MTaseGlo) are developed for primary robotic screening against the NCATS chemical library of more than 400,000 small molecules. Identified inhibitors are reacquired, validated, and further characterized.
# MTaseGlo Assay is a luminescence screen that measure the activity of methyltransferases based on the reaction product S-adenosyl homocysteine (SAH). The substrate SAM is converted to SAH upon enzyme activation. MTase-Glo reagent and detection solution convert SAH to ATP and measure the light from the luciferase reaction. Nicotinamide N-methyltransferase (NNMT) is a cystolic enzyme that catalyzes the transfer of a methyl group from the co-factor SAM onto the substrate, nicotinamide (NA) to form 1-methyl-nicotinamide (MNA) and SAH. NNMT MTaseGlo assay is used as a counterscreen to evaluate selectivity of identified inhibitors.
# Early Translation Branch (ETB)
# National Center for Advancing Translational Sciences (NCATS)
# National Institute of Health (NIH)
# NNMT enzyme, SAM, NA, and control is provided by the Huang laboratory.
# In brief, 3 µL of enzyme mixture (final concentrations of 125 nM and 100 µM for NNMT and SAM, respectively) into all wells of a 1,536-well solid-bottom white plate (Greiner Bio One, Monroe, NC). 23 nL of DMSO or compound (final concentration range 234 nM to 143 microM) was transferred via Wako Pin-tool (Wako Automation, Richmond, VA) and incubated (RT) for ~15 minutes. Next, 1 µL of substrate (final concentration 1 µM NA) or buffer was dispensed, and the reaction proceeded for 30 minutes (RT, protected from light) followed by a 1 microL addition of [5X] MTase-Glo Reagent(R). Samples were incubated (RT, protected from light) for 30 minutes to allow for SAH to be converted to ADP, followed by a 5 microL addition of [1X] MTase-Glo Detection Solution(R) to allow for ADP to be converted to ATP, which was then detected with a luciferase reaction. Samples were centrifuged for 15 seconds at 1,000 RPM's, followed by a RT incubation for 30 minutes. Plates were then read using Luminescence optics on a ViewLux detector. Data were normalized to no-enzyme (0% activity) and no-inhibitor (DMSO; 100%) controls, and the resulting percent inhibition data were fitted to a 4-parameter Hill equation using Graphpad Prism.
# Potency means the concentration at half of the fitted maximal effect.
# Sequence of Nicotinamide N-methyltransferase (Homo sapiens) (P40261 whole entry, looked up): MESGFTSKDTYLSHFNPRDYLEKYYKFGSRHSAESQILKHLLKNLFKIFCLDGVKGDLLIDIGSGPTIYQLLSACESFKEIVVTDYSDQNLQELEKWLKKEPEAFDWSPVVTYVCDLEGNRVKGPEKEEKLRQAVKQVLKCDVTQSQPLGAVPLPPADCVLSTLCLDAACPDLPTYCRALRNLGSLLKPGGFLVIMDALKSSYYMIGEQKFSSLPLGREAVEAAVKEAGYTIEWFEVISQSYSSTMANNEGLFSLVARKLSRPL
SMILES,"activity change, negative = inhibition",Potency
CCCCNc1ccc(C(=O)OCCN(C)C)cc1,-6.3%,–
Cc1nn(-c2ccccc2)c(C)c1/C=N/N1CCN(Cc2ccccc2)CC1,-7.51%,–
Oc1ccccc1O,17.2%,–
CCNC(=O)[C@H]1O[C@H](n2cnc3c(N)nc(NCCc4ccc(CCC(=O)O)cc4)nc32)[C@@H](O)[C@@H]1O,-13.3%,–
NC[C@@H]1O[C@H](c2ccccc2)Cc2c1ccc(O)c2O,-10.6%,–
Nc1nc(Cl)nc2c1ncn2[C@@H]1O[C@H](CO)[C@@H](O)[C@@H]1F,-14.4% [at 114 µM],–
CN(C)CCCN1c2ccccc2Sc2ccc(Cl)cc21,-18.9%,–
O=C(Nc1ccc([N+](=O)[O-])cc1Cl)c1cc(Cl)ccc1O,-10.7%,–
CCCCC#Cc1nc(NC)c2ncn([C@@H]3O[C@H](CO)[C@@H](O)[C@H]3O)c2n1,-8.74%,–
C=CCN1CCc2c(cc(O)c(O)c2Cl)C(c2ccccc2)C1 (stereo not given),-10.9%,–
COc1cc2c(NC3CCN(CC4CCCCC4)CC3)nc(N3CCCCC3)nc2cc1OCCCN1CCCCC1,-2.71%,–
O=c1ccc2ccc(O)c(O)c2o1,-8.78%,–
COc1cc2nc(N3CCCN(C)CC3)nc(NC3CCNCC3)c2cc1OC,-5.53%,–
OC[C@H]1O[C@@H](n2cnc3cncnc32)[C@H](O)[C@@H]1O,–,11.2 µM (active)
OC[C@H]1O[C@@H](n2cnc3c(NCc4ccco4)ncnc32)[C@H](O)[C@@H]1O,48.5%,–
N[C@@H](Cc1c[nH]c2ccc(O)cc12)C(=O)O,–,inactive
CC(C)COCC(CN(Cc1ccccc1)c1ccccc1)N1CCCC1 (stereo not given),-7.75%,–
N=c1c[n+](N2CCOCC2)[n-]o1,-13.7%,–
C[C@H](Cc1ccc(O)c(O)c1)[C@@H](C)Cc1ccc(O)c(O)c1,–,22.4 µM (active) and 25.1 µM (active)
O=S(=O)(c1cccc2c(Cl)cccc12)N1CCCNCC1,-28.2%,–

SMILES,"activity change, negative = inhibition",Potency
COc1ccc(C(=O)/C(Cc2cc(OC)c(OC)c(OC)c2)=C(\C(=O)O)c2ccc3c(c2)OCO3)cc1,-17.5%,–
CC(C)NC[C@H](O)c1ccc(O)c(O)c1,–,inactive
O=C1Nc2ccc(I)cc2/C1=C/c1cc(Br)c(O)c(Br)c1,–,25.1 µM (active)
CC(=O)c1ccc2c(c1)N(CCCN(C)C)c1ccccc1S2,-29%,–
Oc1ccc(C2CNCc3sccc32)cc1O (stereo not given),–,35.5 µM (active)
CCN(CC)C(C)CN1c2ccccc2Sc2ccccc21 (stereo not given),-2.39%,–
COc1cc2c(NC3CCN(C(C)C)CC3)nc(N3CCC(F)(F)CC3)nc2cc1OCCCN1CCCCC1,-5.35%,–
CSc1ccc(C(=O)c2[nH]c(=O)[nH]c2C)cc1,-13.4%,–
Nc1ncnc2c1ncn2[C@@H]1O[C@H](CO)[C@@H](O)[C@H]1O,–,inactive
Clc1nccc2c1ccc1ccccc12,-13.2%,–
O=C(/C=C/c1ccc(O)cc1)c1ccc(O)cc1O,-18.7%,–
CSc1nc(N)c2ncn([C@@H]3O[C@H](COP(=O)(O)OP(=O)(O)OP(=O)(O)O)[C@@H](O)[C@H]3O)c2n1,-12.5%,–
CC[n+]1c(/C=C/C=C2/N(C)c3ccccc3C2(C)C)sc2ccccc21,–,15.8 µM (active)
O=C(O)Cc1ccc(O)c(O)c1,-4.93%,–
COc1ccccc1CNCCCCCCNCCCCCCCCNCCCCCCNCc1ccccc1OC,-15.9%,–
CCN1C(=O)C=CC1=O,-5.26%,–
Cc1c(OCC(F)(F)F)ccnc1CS(=O)c1nc2ccccc2[nH]1 (stereo not given),-12.3%,–
COc1cccc(OC)c1OCCNCC1CSc2ccccc2O1 (stereo not given),-11.3%,–
O=C1NC(=O)C(=Cc2ccc(-c3ccc(F)cc3O)o2)S1,-13.8%,–
O=Nc1ccc2oc(=O)ccc2c1,-8.49%,–
